Test results reported in PubChem BioAssay AID720593 (Broad Institute, 2013).
Results with a measured potency or affinity are listed apart. The source made the active and inactive calls.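 How the source made its calls: active means falling viability curve whose half-maximal potency lies within twice the top valid tested dose; inconclusive means flat curve with moderate signal loss, or unreliable curve fit; inactive means the rest.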

Experiment: HeLa cell cytotoxicity, dose response, cytotoxicity control, CellTiter-Glo luminescence, dry powder, set 2 (AID 720593)
Settings: HeLa viability, ATP luminescence (CellTiter-Glo), 72 h; series mostly up to 26 µM

SMILES | outcome
CC1CCN(S(=O)(=O)c2ccc(C(=O)Nc3nnc(-c4cccs4)o3)cc2)CC1 | inactive
CC(C)Cc1nnc(NC(=O)c2cccc(S(=O)(=O)N3CCOCC3)c2)s1 | inactive
CC1CCN(S(=O)(=O)c2ccc(C(=O)Nc3nnc(C4=COCCO4)o3)cc2)CC1 | inactive
COC(=O)c1ccc(NC(=O)CSc2ccc(-c3ccccn3)nn2)cc1 | inactive
O=C(Nc1nc(-c2ccncc2)cs1)c1ccco1 | inactive
Cc1c(C(=O)N(C)C)sc2nc(-c3ccccn3)[nH]c(=O)c12 | inactive
CC1CCN(S(=O)(=O)c2ccc(C(=O)Nc3nnc(C4CC4)o3)cc2)CC1 | inactive
CC1CCN(S(=O)(=O)c2ccc(C(=O)Nc3nnc(-c4ccccc4)o3)cc2)CC1 | inactive
CC1CCN(S(=O)(=O)c2ccc(C(=O)Nc3nnc(-c4ccno4)o3)cc2)CC1 | inactive
Cc1ccc(S(=O)(=O)CCc2nnc(NC(=O)c3ccccc3)s2)cc1 | inactive
FC(F)(F)c1cc(-c2nn[nH]n2)cc(C(F)(F)F)c1 | inactive
O=C(CSc1ccc(-c2ccccn2)nn1)NC1CCCCC1 | inactive
O=C(CSc1ccc(-c2ccccn2)nn1)Nc1nccs1 | inactive
CC1CCN(S(=O)(=O)c2ccc(C(=O)Nc3nnc(-c4ccccn4)o3)cc2)CC1 | inactive
CC1CCCN(S(=O)(=O)c2ccc(C(=O)Nc3nnc(C4=COCCO4)o3)cc2)C1 (centres undefined) | inactive
Cc1ccc(C(=O)Nc2nc(-c3ccccc3)cs2)o1 | inactive
COC(=O)Cc1cc(=O)n(-c2nc3ccccc3[nH]2)[nH]1 | inactive
O=C(Nc1nnc(C2=COCCO2)o1)c1ccc(S(=O)(=O)N2CCCCC2)cc1 | inactive
Cc1ccc(C(=O)Nc2nc(-c3ccccn3)cs2)cc1S(=O)(=O)N1CCOCC1 | inactive
CC1CC(C)CN(S(=O)(=O)c2ccc(C(=O)Nc3nnc(C4=COCCO4)o3)cc2)C1 (centres undefined) | inactive
O=C(CSc1ccc(-c2ccccn2)nn1)N1CCCC1 | inactive
Cc1cccc(NC(=O)CSc2ccc(-c3ccccn3)nn2)c1C | inactive
CC1CCN(S(=O)(=O)c2ccc(C(=O)Nc3nnc(-c4ccco4)o3)cc2)CC1 | inactive
Cc1nnc(NC(=O)c2ccc(S(=O)(=O)N3CCCCC3)cc2)o1 | inactive
